Screens (PubChem)
HP1b chromo inh: inhibitors of HP1-beta chromodomain binding to methylated histone tails. 390,000 tested, 0.56% active. AlphaScreen HP1-beta / biotin-H3K9me3 peptide binding. Potency, µM (series often up to 114 µM), inactives show top-dose activity change, negative = inhibition, hits mostly inhibitors. P83916; note: potency is the fitted concentration of half-maximal effect; nearly all actives have a fitted effect of over 70% in size
Target sequence (P83916 whole entry, looked up): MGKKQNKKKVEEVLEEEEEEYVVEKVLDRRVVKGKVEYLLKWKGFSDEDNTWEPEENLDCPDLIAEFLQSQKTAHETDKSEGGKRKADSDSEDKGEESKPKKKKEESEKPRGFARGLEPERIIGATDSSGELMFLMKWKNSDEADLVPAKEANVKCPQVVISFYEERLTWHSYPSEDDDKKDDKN
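Compound inhibition of the preformed complex between 50 nM HP1-beta and 50 nM biotinylated H3K9me3 peptide was read by AlphaScreen. Buffer was PBS pH 7.4 with 0.01% Tween-20. Incubations ran 30 min at room temperature, with 10 ug/mL donor/acceptor beads.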
BAZ2B inh: BAZ2B (human) inhibition; AID 504333; 360,000 tested, 4.4% active; Q9UIF8; Potency, µM (doses to about 114 µM), without a hit: at the top dose activity change, negative = inhibition, usual class: inhibitors; AlphaScreen BAZ2B-H3K14Ac peptide displacement; note: potency is the fitted concentration of half-maximal effect; % is set by controls: 0 for no effect and ±100 for the full control effect; nearly all actives have a fitted effect of over 60% in size
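Multi-concentration screen (max 110 uM) measuring displacement of acetylated histone H3 peptide from BAZ2B by AlphaScreen, using 50 nM protein, 50 nM peptide and 10 ug/mL streptavidin donor plus Ni-chelate acceptor beads.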
G9a inh: blocks human histone lysine methyltransferase G9a | Q96KQ7 | G9a H3K9 monomethylation, AlphaScreen, 2 h | Potency, µM (titrated, usually from 102 µM), for inactives: at the top dose activity, negative = inhibition, usual class: inhibitors | 350,000 tested, 8.8% active | AID 504332; note: potency is the fitted concentration of half-maximal effect; % is set by controls: 0 for no effect and ±100 for the full control effect; nearly all actives have a fitted effect of over 75% in size
Target sequence (Q96KQ7 913-1193 limits assumed): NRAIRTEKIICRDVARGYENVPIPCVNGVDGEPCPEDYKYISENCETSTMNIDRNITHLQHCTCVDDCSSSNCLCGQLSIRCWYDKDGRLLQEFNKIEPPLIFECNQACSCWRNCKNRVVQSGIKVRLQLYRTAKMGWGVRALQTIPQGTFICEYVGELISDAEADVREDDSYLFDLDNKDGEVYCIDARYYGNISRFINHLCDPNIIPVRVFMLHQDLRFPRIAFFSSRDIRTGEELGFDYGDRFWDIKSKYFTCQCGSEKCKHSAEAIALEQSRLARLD
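Readings reflect AlphaScreen signal from monomethyl-H3K9 antibody detection. HMT at 20 nM; substrate b-H3K9 500 nM; cofactor SAM 20 uM; 2 h RT reaction; compounds tested as titrations in qHTS with 15 min preincubation.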
CtBP-E1A blk: inhibitors of CtBP/E1A interaction; activity change, % (no concentration beside the values); AlphaScreen GST-E1A/His-CtBP binding, 1536-well; stronger effect = lower value; 340,000 tested, 0.49% active; AID 651724; in the data active = activity change below about -65%; inconclusive = mostly about -30% to -63%; note: % is set by controls: 0 for no effect and ±100 for the full control effect
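GST-E1A and His-tagged CtBP (125 nM each as 5X stock) were preincubated with pin-transferred compound for 2 h at 37 °C in the dark, then glutathione donor and nickel acceptor beads were added for 1 h before AlphaScreen reading.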
Six1-Eya2 blk: inhibitors of human Six1/Eya2 interaction; Q15475+O00167; AlphaScreen GST-Six1/His-Eya2 binding, biochemical; stronger effect = lower value; activity change, % (test concentration not listed); 360,000 tested, 0.56% active; AID 651725; in the data active = activity change below about -65%; inconclusive = mostly about -30% to -63%; note: % is set by controls: 0 for no effect and ±100 for the full control effect
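Homogeneous AlphaScreen proximity assay pairing GST-Six1 with His-tagged Eya2 (added as 5X mix: 250 nM and 500 nM) in 50 mM Tris pH 8.0, 300 mM NaCl, 1 mM TCEP. Glutathione donor and nickel acceptor beads; 1 h, 37 °C, dark.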
JMJD2A Tudor inh: JMJD2A Tudor domain (human) inhibition; O75164; AlphaScreen JMJD2A-Tudor / H3K4me3 peptide binding; Potency, µM (doses to about 114 µM), for the others: at the top dose activity change, negative = inhibition, most hits filed as inhibitors; 390,000 tested, 4.4% active; note: potency is the fitted concentration of half-maximal effect; % is set by controls: 0 for no effect and ±100 for the full control effect; nearly all actives have a fitted effect of over 50% in size
The depositor's hits bear a star; u = inconclusive; x = no result shown; ! = a repeat was not active; [ ] = dose if it differs, or a comment. Compounds with a hit are over-represented: about 10% of the library has one in this group of screens. Unless noted, calls come from the whole dose curve; as a rule, active = well fitted inhibition curve with a large enough effect; inconclusive = small, poorly fitted or top-dose-only effect; inactive = no such curve, though single readings can be large or run the other way.

SMILES	HP1b chromo inh	BAZ2B inh	G9a inh	CtBP-E1A blk	Six1-Eya2 blk	JMJD2A Tudor inh
O=C(Nc1ccccc1)c1ccc(CN2CCC(Cc3ccccc3)CC2)cc1	43%	x	x	-1	-1	4%
Cc1cc(C)c(Cn2c(CCNC(=O)c3ccco3)nc3ccccc32)c(C)c1	-15%	u	-11%[59 µM]	x	x	u
CCOC(=O)c1sc2cc([N+](=O)[O-])cc(SCC(=O)OC)c2c1N	u	40µM*	7.9µM*	u	u	45µM*
Cc1ccc(C)c(N2CCN(C(=O)c3cc4ccccn4n3)CC2)c1	34%	-6%	50µM*	2	-10	-18%
CCOc1ccc(CCNC(=O)c2sc3ncccc3c2-n2c(C)ccc2C)cc1	29%[57 µM]	22%	-35%[59 µM]	x	x	-29%
O=c1[nH]c2ccc(NCc3ccc(-c4ccc(Cl)cc4)o3)cc2[nH]1	25%	u	-30%[59 µM]	x	x	-15%
C=CCn1c(-c2ccc(F)cc2)n[nH]c1=S	26%	-23%	20µM*	-4	4	7.1µM*
Cc1cc(Cl)ccc1NC(=O)CN1C(=O)NC2(CCCC2)C1=O	-9%	-17%	15%	-1	44	-6%
Cc1ccc(Cn2c(=O)c3cccnc3n(CC(=O)Nc3cc(Cl)ccc3C)c2=O)cc1	33%	-1%	7%[59 µM]	x	x	3%
OCCN(Cc1ccccc1)CC1CC=CCC1 (stereo not drawn)	u	79µM*	10µM*	11	1	10µM*
CCOC(=O)COc1ccc(/C=C2/C(=O)NN(c3ccc(F)cc3)C2=O)cc1OC	14%	-9%	-6%[0.501 µM]	-21	0	u
CCOC(=O)N1CCN(Cc2nc3cc(NC(=O)c4ccccc4[N+](=O)[O-])ccc3n2C(C)C)CC1	34%	-35%	-30%[59 µM]	x	x	-16%
CCCCN(C(=O)CSc1nncn1-c1ccccc1)c1c(N)n(Cc2ccccc2)c(=O)[nH]c1=O	66%	3%	-14%[59 µM]	x	-2	-8%
COc1ccc(-n2c(CCc3ccccc3)nnc2SCC(=O)c2ccccc2)cc1	0%	-37%	8.9µM*	-13	-6	-35%
O=S(=O)(CCN1CCSCC1)c1ccc(Cl)cc1	22%	-5%	-27%	-5	-3	2%
O=C(O)c1ccc(/C=N\Nc2ccc(S(=O)(=O)N3CCOCC3)cc2[N+](=O)[O-])cc1	-1%	u	50µM*	3	19	u
CCC(NC(=O)CNC(=O)CNC(=O)c1ccc(Cl)cc1Cl)c1ccc(C)cc1 (stereo not drawn)	26%	-2%	3%	-1	6	4%
COc1cc2c(cc1OC)C(c1cc(OC)c(OC)cc1[N+](=O)[O-])N(C(C)=O)CC2 (stereo not drawn)	35%	-2%	71µM*	x	5	-4%
CSc1[nH]c(=O)c(C(=O)O)cc1C#N	27%	50µM*	-40%[12.7 µM]	5	-2	-13%
CCCOc1ccc(N2C(=O)CC(SCC(N)C(=O)OCC)C2=O)cc1 (stereo not drawn)	41%	-3%	71µM*	3	1	-9%
CCN(CC)S(=O)(=O)c1ccc(N2CCCC2)c(NS(=O)(=O)c2ccc([N+](=O)[O-])cc2)c1	2%	-38%	10µM*	-4	-9	-26%[57.1 µM]
C=CCN1CCCC1CNC(=O)c1cc(S(N)(=O)=O)cc(OC)c1OC (stereo not drawn)	x	x	0%[12.7 µM]	x	x	x
COc1cc(/C=C2\SC(=S)N(NC(=O)c3ccncc3)C2=O)ccc1O	-27%	u	45µM*	-6	-26	-9%
Cc1[nH]n(-c2ccccc2)c(=O)c1-c1cccc(Cl)c1	8%	u	-16%[0.0925 µM]	-2	-2	-10%
O=C(NCCN1C(=O)S/C(=C\c2cccnc2)C1=O)c1ccc([N+](=O)[O-])s1	19%	13%	14µM*	-8	8	-15%
SMILES	HP1b chromo inh	BAZ2B inh	G9a inh	CtBP-E1A blk	Six1-Eya2 blk	JMJD2A Tudor inh
Cn1c(=S)[nH]c2sc3c(c2c1=O)CCC(C(C)(C)C)C3 (stereo not drawn)	x	3%	40µM*	x	x	x
CCOC(=O)N1CCN(C(=O)C[C@@H]2C[C@@]3(C(=O)OC)CCCCC=C3N(Cc3cccc4ccccc34)C2=O)CC1	x	x	x	-9	-5	x
CC(=O)NCCNc1nc2cc(-c3cccc(Cl)c3)sc2c(=O)n1C	x	x	x	-7	1	x
Cc1cccc(C(=O)NC(=S)Nc2ccccc2C(=O)O)c1	u	-11%	45µM*	-7	-8	-25%
O=C(CCc1ccccc1)Nc1nnc(-c2ccccn2)o1	9%	50µM*	u	-19	-25	20µM*
C/C(=N\N=C1/NC(=O)C(C)S1)c1ccco1 (stereo not drawn)	-2%	-17%	33%	5	23	u
CCOC(=O)c1c(C)[nH]c(C2=NNC(=Nc3ccccc3)SC2)c1C	u	-37%	45µM*	x	u	u
CN(C)c1ccc(-n2c(CCC(=O)O)ccc2-c2ccccc2)cc1	u	28µM*	11µM*	x	x	50µM*
O=C(Nc1cccc([N+](=O)[O-])c1)c1ccc2ccccc2c1O	7%	-29%	16µM*	4	4	-11%
CS(=O)(=O)c1ccccc1C(=O)N1CCN(S(=O)(=O)c2ccc(C3CCCCC3)cc2)CC1	7%	-32%	50µM*	-1	-4	-32%
COCCCNC(=O)c1cc(C(=O)c2ccccc2Br)c[nH]1	-5%	-1%	2%	-21	-3	-5%
C/C(CC(=O)Nc1ccc(N(C)C)cc1)=N\NC(=O)c1ccncc1	17%	-33%	35µM*	-5	-11	-12%
O=C(O)C/C(=C\c1cc2c(cc1Br)OCO2)c1nc2ccccc2s1	-13%	-12%	10µM*	-21	-22	-8%
O=[N+]([O-])c1cc(CN2CCC(O)CC2)ccc1Cl	u	50µM*	13µM*	3	-1	0.89µM*
COc1ccc(C(CNS(=O)(=O)c2ccc(C)cc2)N2CCN(C)CC2)cc1 (stereo not drawn)	26%	-21%	u	0	0	-3%
Cc1nc2ccccc2c(=O)n1NC(=O)c1cccc([N+](=O)[O-])c1	14%	-10%	23%	9	1	-12%
Cc1ccc(SCCOCCN2CC(C)OC(C)C2)cc1 (stereo not drawn)	20%	10%	u	4	2	-9%
C=CCn1c(-c2ccncc2)n[nH]c1=S	36%	u	x	3	2	16µM*
Cc1ccccc1C(=O)NN1C(=O)CSC1=S	25%	-2%	-22%[59 µM]	-23	0	-14%
CC(=O)C1=C(C)NC(SCC(=O)c2ccc(-c3ccccc3)cc2)=C(C#N)C1c1cccnc1 (stereo not drawn)	x	-22%	16µM*	x	x	x
